# Results filed as inconclusive are left out. A number with no mark means an inactive call. Activity calls are given as the source filed them. The call rests on the fitted dose curve; in most records, active means well fitted cell-killing curve with a large enough effect; inconclusive means small, poorly fitted or top-dose-only effect, or effect the other way; inactive means no such curve, though single readings can be large or run the other way.
# Assay: Quantitative High-Throughput drug screen in 47 multiple myeloma cell lines against the NCATS MIPE library collection: L363_DSMZ cell viability assay (AID 1918984); further: nearly all actives have a fitted effect of over 40% in size
# Conditions: L363 myeloma viability, CellTiter-Glo ATP luminescence, 48 h; series mostly up to 45.8 µM; viability (% of control): at the top concentration
# Excerpt: PI: Beverly A. Mock Ph.D.
# Laboratory of Cancer Biology and Genetics,
# Center for Cancer Research, National Cancer Institute,
# National Institute of Health, Bethesda, Maryland
# Drug resistance and disease progression are common in multiple myeloma (MM) patients, underscoring the need for new therapeutic combinations. […] We hypothesized that effective combinations would reduce MYC expression and enhance p16 activity. […] These preclinical data identify potentially useful drug combinations for evaluation in drug-resistant MM and reveal potential mechanisms of combined drug sensitivity.
# Described herein is the primary MIPE qHTS used to cherrypick compounds. Validated compounds were then further tested for potential synergistic activiy.
# [1] Peat TJ, Gaikwad SM, Dubois W, Gyabaah-Kessie N, Zhang S, Gorjifard S, Phyo Z, Andres M, Hughitt VK, Simpson RM, Miller MA, Girvin AT, Taylor A, Williams D, D'Antonio N, Zhang Y, Rajagopalan A, Flietner E, Wilson K, Zhang X, Shinn P, Klumpp-Thomas C, McKnight C, Itkin Z, Chen L, Kazandijian D, Zhang J, Michalowski AM, Simmons JK, Keats J, Thomas CJ, Mock BA. Drug combinations identified by high-throughput screening promote cell cycle transition and upregulate Smad pathways in myeloma. Cancer Lett. 2023 Aug 1;568:216284. doi: 10.1016/j.canlet.2023.216284. Epub 2023 Jun 24. PMID: 37356470; PMCID: PMC10408729.
# SEQUENCE No. (e.g., 1, 2, 3, etc.); […] (e.g., Cells, Incubation, Reagent, etc.); VALUE and DESCRIPTION.
# 1; Cells; 5 uL; white, solid bottom 1536-well Greiner assay plate.
# 2; Compounds; 23 nL; Kalypsis pin tool (Wako USA) equipped with a 1536-well pin head to transfer to the assay plates.
# 3; Incubation; 48 hours; 37C incubation.
# 4; Reagent;5uL; CellTiter Glo (Promega).
# 5; Detector; 425V; Luminescence; Viewlux PerkinElmer.
# NOTES (numbers refer to Sequence numbers above)
# 1. The cell-based screening methods employed in this study were like those previously published. Briefly, the corresponding myeloma cell lines were screened in 1,536-well plates with 500 cells, 5-uL per well for inhibition of cell viability (assessed by measuring ATP levels with CellTiterGlo).
# 2. NCATS MIPE 4.0 library of approved and investigational drugs were added using the Kalypsis pin tool. Wells treated with DMSO only for 100% viability and media only for 0% viability were used as controls.
# 3. The assay plates were covered and incubated for 48 hours in a 37C, 5% CO2 incubator with controlled humidity.
# 4. After 48 hours, CellTilter-GloTM luminescent substrate mix (Promega) reagent was added to the assay plate and plates we incubated for 5 min at room temperature.
# 5. Signal was measured as median relative luminescence units on a ViewLux (PerkinElmer) multiplate reader.
# [1] Heske CM, Davis MI, Baumgart JT, Wilson K, Gormally MV, Chen L, Zhang X, Ceribelli M, Duveau DY, Guha R, Ferrer M, Arnaldez FI, Ji J, Tran HL, Zhang Y, Mendoza A, Helman LJ, Thomas CJ. Matrix Screen Identifies Synergistic Combination of PARP Inhibitors and Nicotinamide Phosphoribosyltransferase (NAMPT) Inhibitors in Ewing Sarcoma. Clin Cancer Res. 2017 Dec 1;23(23):7301-7311. doi: 10.1158/1078-0432.CCR-17-1121. Epub 2017 Sep 12. PMID: 28899971; PMCID: PMC6636827.
# Potency means the concentration at half of the fitted maximal effect.
Compound,viability (% of control),Potency
COc1ccc(C2CNC(=O)C2)cc1OC1CCCC1 (stereo not given),131%,–
CN1CCC(=C2c3ccccc3CC(=O)c3sccc32)CC1,–,23.5 µM (active)
CN(C)c1nc(N(C)C)nc(N(C)C)n1,76.2%,–
CN1C(C(=O)Nc2ccccn2)=C(O)c2ccccc2S1(=O)=O,72.9%,–
Cc1cc(C(C)(C)C)c(O)c(C)c1CC1=NCCN1,126%,–
CC1(CN2CCC(n3c(=O)[nH]c4ccccc43)CC2)OCc2ccccc2-n2cccc21 (stereo not given),70.5%,–
C[C@](N)(Cc1ccc(O)c(O)c1)C(=O)O,77.1%,–
NCCCCCC(=O)O,116%,–
C[C@@H]1CC(=O)NN=C1c1ccc(NN=C(C#N)C#N)cc1,90.4%,–
O=C(c1ccc(F)cc1)C1CCN(CCn2c(=O)[nH]c3ccccc3c2=O)CC1,101%,–
CC(=O)OCC(CCn1cnc2cnc(N)nc21)COC(C)=O,93.8%,–
CC(C)NCC(O)c1ccc(O)c(O)c1 (stereo not given),–,1.87 µM (active)
CN(CCOc1ccc(NS(C)(=O)=O)cc1)CCc1ccc(NS(C)(=O)=O)cc1,94%,–
O=C(C1CCCCC1)N1CC(=O)N2CCc3ccccc3C2C1 (stereo not given),95.9%,–
Cc1ccc(-c2cc(C(F)(F)F)nn2-c2ccc(S(N)(=O)=O)cc2)cc1,83.6%,–
CN(C)CCC=C1c2ccccc2C=Cc2ccccc21,103%,–
COc1nc(C)nc(Cl)c1NC1=NCCN1,100%,–
CN1CCN(CCCN2c3ccccc3Sc3ccc(Cl)cc32)CC1,–,3.32 µM (active)
COc1ccccc1OCC(O)CN1CCN(CC(=O)Nc2c(C)cccc2C)CC1 (stereo not given),89.8%,–
O=C1c2c(O)ccc(O)c2C(=O)c2c(NCCNCCO)ccc(NCCNCCO)c21,–,2.35 µM (active)

Compound,viability (% of control),Potency
CC(C)(C)C(=O)Oc1ccc(S(=O)(=O)Nc2ccccc2C(=O)NCC(=O)O)cc1,93.5%,–
CC#C[C@]1(O)CC[C@H]2[C@@H]3CCC4=CC(=O)CCC4=C3[C@@H](c3ccc(N(C)C)cc3)C[C@@]21C,–,2.64 µM (active)
N[C@@H](Cc1c[nH]c2ccc(O)cc12)C(=O)O,106%,–
NC(=O)NO,–,5.9 µM (active)
Clc1ccc(C(c2ccccc2Cl)C(Cl)Cl)cc1 (stereo not given),91%,–
COC(=O)Nc1nc2ccc(C(=O)c3cccs3)cc2[nH]1,–,0.001 µM (active)
Cn1c(=O)c2c(ncn2C)n(C)c1=O,82.4%,–
CN1C2CCC1CC(OC(=O)C(CO)c1ccccc1)C2 (stereo not given),98.6%,–
COc1cc2nc(N3CCN(C(=O)C4COc5ccccc5O4)CC3)nc(N)c2cc1OC (stereo not given),108%,–
CC(C)NCC(O)COc1ccc(CCOCC2CC2)cc1 (stereo not given),93.3%,–
Cn1cnc2c1c(=O)[nH]c(=O)n2C,–,7.43 µM (active)
CC(C)Cc1ccc(C(C)C(=O)O)cc1 (stereo not given),69.7% [at 23.2 µM],–
CN(C)C(=O)C(CCN1CCC(O)(c2ccc(Cl)cc2)CC1)(c1ccccc1)c1ccccc1,134%,–
OCCN1CCN(CCCN2c3ccccc3Sc3ccc(C(F)(F)F)cc32)CC1,–,7.43 µM (active)
Cc1cn([C@H]2C=C[C@@H](CO)O2)c(=O)[nH]c1=O,89.5% [at 92.2 µM],–
Nc1nc2c(ncn2COC(CO)CO)c(=O)[nH]1,–,20.9 µM (active)
CCc1cccc2c3c([nH]c12)C(CC)(CC(=O)O)OCC3 (stereo not given),131%,–
Cc1ccc(C(=O)Nc2ccc(S(=O)(=O)O)c3cc(S(=O)(=O)O)cc(S(=O)(=O)O)c23)cc1NC(=O)c1cccc(NC(=O)Nc2cccc(C(=O)Nc3cc(C(=O)Nc4ccc(S(=O)(=O)O)c5cc(S(=O)(=O)O)cc(S(=O)(=O)O)c45)ccc3C)c2)c1,96.2%,–
COc1cc2nc(N3CCN(C(=O)c4ccco4)CC3)nc(N)c2cc1OC,–,7.43 µM (active)
NC(CO)C(=O)NNCc1ccc(O)c(O)c1O (stereo not given),88.1%,–

# From PubChem BioAssay (NCATS)
